{"source": "PubChem BioAssay", "note": "Results filed as inconclusive are left out. Activity calls are given as the source filed them. Unless noted, no cut-off is given here; in the data, nearly all actives have AC50 up to about 26 µM.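 Note: cells exposed to compound for 48 hours before readout.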", "data": [{"experiment": "growth inhibition of DIPG cells – cell-based, MIPE4.0 library, CellTiter-Glo luminescence, qHTS (AID 1347066; cut-off not given, nearly all actives have AC50 up to about 30 µM)", "settings": "SU-DIPG-VI viability, CellTiter-Glo ATP luminescence", "values": [{"smiles": "COc1c(O)cc2c(c1O)[C@@H]1O[C@H](CO)[C@@H](O)[C@H](O)[C@H]1OC2=O", "outcome": "inactive"}, {"smiles": "CCC(=O)NCC[C@@H]1CCc2ccc3c(c21)CCO3", "outcome": "inactive"}, {"smiles": "C[C@@H]1[C@H](O)[C@@H](C)/C=C/C=C/C=C/C=C/C=C/C=C/C=C/[C@H](O[C@@H]2O[C@H](C)[C@@H](O)[C@H](N)[C@@H]2O)C[C@@H]2O[C@](O)(C[C@@H](O)C[C@@H](O)[C@H](O)CC[C@@H](O)C[C@@H](O)CC(=O)O[C@H]1C)C[C@H](O)[C@H]2C(=O)O", "outcome": "inactive"}, {"smiles": "CC(C)(S)[C@@H](N)C(=O)O", "outcome": "inactive"}, {"smiles": "CC1(C)[C@@H](O)CC[C@]2(C)[C@H]3C(=O)C=C4[C@@H]5C[C@@](C)(C(=O)O)CC[C@]5(C)CC[C@@]4(C)[C@]3(C)CC[C@@H]12", "outcome": "inactive"}, {"smiles": "C[C@H]1O[C@@H](O[C@H]2[C@@H](O)C[C@H](O[C@H]3[C@@H](O)C[C@H](O[C@H]4CC[C@@]5(C)[C@H](CC[C@@H]6[C@@H]5C[C@@H](O)[C@]5(C)[C@@H](C7=CC(=O)OC7)CC[C@]65O)C4)O[C@@H]3C)O[C@@H]2C)C[C@H](O)[C@@H]1O", "AC50": "0.0959 µM (active)"}, {"smiles": "C[C@H]1C[C@H]2[C@@H]3CCC4=CC(=O)C=C[C@]4(C)[C@@]3(F)[C@@H](O)C[C@]2(C)[C@@]1(O)C(=O)CO", "outcome": "inactive"}, {"smiles": "CC(C)(O)CC[C@@H](O)[C@](C)(O)[C@H]1CC[C@@]2(O)C3=CC(=O)[C@@H]4C[C@@H](O)[C@@H](O)C[C@]4(C)[C@H]3CC[C@]12C", "outcome": "inactive"}, {"smiles": "C=C(C)[C@@H]1CC[C@]2(C(=O)O)CC[C@]3(C)[C@H](CC[C@@H]4[C@@]5(C)CC[C@H](O)C(C)(C)[C@@H]5CC[C@]43C)[C@@H]12", "outcome": "inactive"}, {"smiles": "COc1ccc(CCC(=O)c2c(O)cc(O[C@@H]3O[C@H](CO)[C@@H](O)[C@H](O)[C@H]3O[C@@H]3O[C@@H](C)[C@H](O)[C@@H](O)[C@H]3O)cc2O)cc1O", "outcome": "inactive"}, {"smiles": "Nc1ccn([C@@H]2O[C@H](CO)[C@@H](O)[C@H]2O)c(=O)n1", "outcome": "inactive"}, {"smiles": "C[C@@]12C[C@@]3(O)O[C@@H](O1)[C@]1(COC(=O)c4ccccc4)[C@H]3C[C@@]12O[C@@H]1O[C@H](CO)[C@@H](O)[C@H](O)[C@H]1O", "outcome": "inactive"}, {"smiles": "COC1=C(OC)C(=O)C(C/C=C(\\C)CC/C=C(\\C)CC/C=C(\\C)CC/C=C(\\C)CC/C=C(\\C)CC/C=C(\\C)CC/C=C(\\C)CC/C=C(\\C)CC/C=C(\\C)CCC=C(C)C)=C(C)C1=O", "outcome": "inactive"}, {"smiles": "COc1ccc([C@@H]2CC(=O)c3c(O)cc(O[C@@H]4O[C@H](CO[C@@H]5O[C@@H](C)[C@H](O)[C@@H](O)[C@H]5O)[C@@H](O)[C@H](O)[C@H]4O)cc3O2)cc1O", "outcome": "inactive"}, {"smiles": "COc1ccc(-c2cc(=O)c3c(O)cc(O[C@@H]4O[C@H](CO[C@@H]5O[C@@H](C)[C@H](O)[C@@H](O)[C@H]5O)[C@@H](O)[C@H](O)[C@H]4O)cc3o2)cc1O", "outcome": "inactive"}, {"smiles": "O=C1c2c(O)cccc2[C@H]([C@@H]2O[C@H](CO)[C@@H](O)[C@H](O)[C@H]2O)c2cc(CO)cc(O)c21", "outcome": "inactive"}, {"smiles": "CC1(C)[C@@H](O[C@H]2O[C@H](C(=O)O)[C@@H](O)[C@H](O)[C@H]2O[C@@H]2O[C@H](C(=O)O)[C@@H](O)[C@H](O)[C@H]2O)CC[C@]2(C)[C@H]3C(=O)C=C4[C@@H]5C[C@@](C)(C(=O)O)CC[C@]5(C)CC[C@@]4(C)[C@]3(C)CC[C@@H]12", "outcome": "inactive"}, {"smiles": "C[C@H](CCC(=O)O)[C@H]1CC[C@H]2[C@@H]3[C@H](O)C[C@@H]4C[C@H](O)CC[C@]4(C)[C@H]3CC[C@]12C", "outcome": "inactive"}]}, {"experiment": "JHH-DIPG-1 glioma cell viability, MIPE5.0 library, CellTiter-Glo luminescence, qHTS (AID 1347067)", "settings": "JHH-DIPG-1 glioma viability, CellTiter-Glo ATP luminescence", "values": [{"smiles": "CCC(=O)NCC[C@@H]1CCc2ccc3c(c21)CCO3", "outcome": "inactive"}, {"smiles": "C=C1CC[C@@H]2[C@](C)(CO)[C@H](O)CC[C@@]2(C)[C@@H]1C/C=C1/C(=O)OC[C@H]1O", "AC50": "14.8 µM (active)"}, {"smiles": "C[C@@H]1[C@H](O)[C@@H](C)/C=C/C=C/C=C/C=C/C=C/C=C/C=C/[C@H](O[C@@H]2O[C@H](C)[C@@H](O)[C@H](N)[C@@H]2O)C[C@@H]2O[C@](O)(C[C@@H](O)C[C@@H](O)[C@H](O)CC[C@@H](O)C[C@@H](O)CC(=O)O[C@H]1C)C[C@H](O)[C@H]2C(=O)O", "outcome": "inactive"}, {"smiles": "CC(C)(S)[C@@H](N)C(=O)O", "outcome": "inactive"}, {"smiles": "CC1(C)[C@@H](O)CC[C@]2(C)[C@H]3C(=O)C=C4[C@@H]5C[C@@](C)(C(=O)O)CC[C@]5(C)CC[C@@]4(C)[C@]3(C)CC[C@@H]12", "outcome": "inactive"}, {"smiles": "CN[C@H](CC(C)C)C(=O)N[C@H]1C(=O)N[C@@H](CC(N)=O)C(=O)N[C@H]2C(=O)N[C@H]3C(=O)N[C@H](C(=O)N[C@H](C(=O)O)c4cc(O)cc(O)c4-c4cc3ccc4O)[C@H](O)c3ccc(c(Cl)c3)Oc3cc2cc(c3O[C@@H]2O[C@H](CO)[C@@H](O)[C@H](O)[C@H]2O[C@H]2C[C@](C)(N)[C@H](O)[C@H](C)O2)Oc2ccc(cc2Cl)[C@H]1O", "outcome": "inactive"}, {"smiles": "CC[C@@]1(O)C[C@H](O[C@H]2C[C@H](N(C)C)[C@H](O[C@H]3C[C@H](O)[C@H](O[C@H]4CCC(=O)[C@H](C)O4)[C@H](C)O3)[C@H](C)O2)c2c(cc3c(c2O)C(=O)c2c(O)cccc2C3=O)[C@H]1C(=O)OC", "AC50": "11.8 µM (active)"}, {"smiles": "COc1cc([C@@H]2c3cc4c(cc3[C@@H](O[C@@H]3O[C@@H]5CO[C@@H](c6cccs6)O[C@H]5[C@H](O)[C@H]3O)[C@H]3COC(=O)[C@H]23)OCO4)cc(OC)c1O", "AC50": "9.34 µM (active)"}, {"smiles": "C[C@H]1O[C@@H](O[C@H]2[C@@H](O)C[C@H](O[C@H]3[C@@H](O)C[C@H](O[C@H]4CC[C@@]5(C)[C@H](CC[C@@H]6[C@@H]5C[C@@H](O)[C@]5(C)[C@@H](C7=CC(=O)OC7)CC[C@]65O)C4)O[C@@H]3C)O[C@@H]2C)C[C@H](O)[C@@H]1O", "AC50": "0.0661 µM (active)"}, {"smiles": "CCC[C@@H]1C[C@@H](C(=O)N[C@@H]([C@H]2O[C@H](SC)[C@H](O)[C@@H](O)[C@H]2O)[C@H](C)Cl)N(C)C1", "outcome": "inactive"}, {"smiles": "CC(C)(O)CC[C@@H](O)[C@](C)(O)[C@H]1CC[C@@]2(O)C3=CC(=O)[C@@H]4C[C@@H](O)[C@@H](O)C[C@]4(C)[C@H]3CC[C@]12C", "outcome": "inactive"}, {"smiles": "C=C(C)[C@@H]1CC[C@]2(C(=O)O)CC[C@]3(C)[C@H](CC[C@@H]4[C@@]5(C)CC[C@H](O)C(C)(C)[C@@H]5CC[C@]43C)[C@@H]12", "outcome": "inactive"}, {"smiles": "COc1cc([C@@H]2c3cc4c(cc3[C@H](O)[C@H]3COC(=O)[C@@H]23)OCO4)cc(OC)c1OC", "AC50": "1.05 µM (active)"}, {"smiles": "Nc1ccn([C@@H]2O[C@H](CO)[C@@H](O)[C@H]2O)c(=O)n1", "outcome": "inactive"}, {"smiles": "COc1ccc([C@@H]2CC(=O)c3c(O)cc(O[C@@H]4O[C@H](CO[C@@H]5O[C@@H](C)[C@H](O)[C@@H](O)[C@H]5O)[C@@H](O)[C@H](O)[C@H]4O)cc3O2)cc1O", "outcome": "inactive"}, {"smiles": "COc1ccc(-c2cc(=O)c3c(O)cc(O[C@@H]4O[C@H](CO[C@@H]5O[C@@H](C)[C@H](O)[C@@H](O)[C@H]5O)[C@@H](O)[C@H](O)[C@H]4O)cc3o2)cc1O", "outcome": "inactive"}, {"smiles": "N=c1ccn2c(n1)O[C@H]1[C@H](O)[C@@H](CO)O[C@H]12", "outcome": "inactive"}, {"smiles": "COc1cc(NS(C)(=O)=O)ccc1Nc1c2ccccc2nc2ccccc12", "AC50": "16.6 µM (active)"}, {"smiles": "C[C@H](CCC(=O)O)[C@H]1CC[C@H]2[C@@H]3[C@H](O)C[C@@H]4C[C@H](O)CC[C@]4(C)[C@H]3CC[C@]12C", "outcome": "inactive"}]}]}
